# Target: T1, Aspartate--tRNA(Asp/Asn) ligase (Mycobacterium tuberculosis (strain ATCC 25618 / H37Rv)) (UniProt P9WFW3)
# T1 sequence (whole entry): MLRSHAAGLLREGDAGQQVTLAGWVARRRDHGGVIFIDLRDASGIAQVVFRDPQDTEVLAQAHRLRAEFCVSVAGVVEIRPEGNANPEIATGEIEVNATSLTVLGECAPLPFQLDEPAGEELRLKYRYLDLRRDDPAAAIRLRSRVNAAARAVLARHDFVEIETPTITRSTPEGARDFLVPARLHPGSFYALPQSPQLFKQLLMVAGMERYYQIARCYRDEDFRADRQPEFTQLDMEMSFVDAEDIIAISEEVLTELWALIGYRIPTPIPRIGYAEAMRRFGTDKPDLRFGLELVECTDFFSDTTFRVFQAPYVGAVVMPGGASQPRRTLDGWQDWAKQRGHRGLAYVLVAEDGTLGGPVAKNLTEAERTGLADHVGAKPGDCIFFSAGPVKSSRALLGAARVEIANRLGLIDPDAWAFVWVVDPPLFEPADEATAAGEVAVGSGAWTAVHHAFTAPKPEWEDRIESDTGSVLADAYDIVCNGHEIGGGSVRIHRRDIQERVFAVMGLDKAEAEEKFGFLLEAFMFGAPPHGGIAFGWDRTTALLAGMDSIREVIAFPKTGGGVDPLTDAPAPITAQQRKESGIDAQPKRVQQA
# Assay: Assay for Asp RNA synthetase-1 from Mycobacterium tuberculosis
# Assay type: functional
# Parameters: scale not given: in the data most compounds retested in dose-response had high values
# Conditions: 30 µM
row,SMILES,Percent Effect
1,CNC(=O)[C@@]12CCC3(CCN(C(C)=O)CC3)[C@@H]1CN(S(C)(=O)=O)C2,-0.917%
2,COCCOc1cccc(C(=O)N2CCCC(n3ccnc3C)C2)c1 (stereo not given),-2.52%
3,CC(C)Cc1noc(CN2CCOCC2)n1,-2.59%
4,c1ccc(OCC2CC3(CCN(Cc4ccncc4)CC3)CO2)nc1 (stereo not given),1.19%
5,Cc1ncnc2c1CCN(Cc1ccc3c(c1)OCO3)CC2,-0.729%
6,COc1ccc(-c2nc(CN3CC(n4cc(C)cn4)C3)no2)cc1,6.9%
7,O=C(NCCNc1ncccn1)N(Cc1ccc(F)cc1F)C1CC1,-3.51%
8,O=C(CN1CCOC(Cn2cccn2)C1)NCc1cccs1 (stereo not given),-1.46%
9,CN1CCN(c2nc(O)c3c(-c4ccccn4)ccnc3n2)CC1,-3.26%
10,COc1ccc(OCCN(C)C(=O)NC(C)c2nncn2C)cc1 (stereo not given),-1.96%
11,O=C(NCC1CC1)[C@H]1C[C@H]2OCC[C@H]2N(Cc2ccsc2)C1,4.96%
12,Cc1nc(COCc2cnc3n2CCN(C2CCC2)C3C)cs1 (stereo not given),-4.78%
13,Cc1ccc(NC2CCN(C(=O)c3cc(C(N)=O)cs3)CC2)nn1,4.69%
14,CN(C)C(=O)N[C@@H]1CN(Cc2ccc3c(c2)OCO3)[C@@H]2CCCO[C@@H]21,-0.291%
15,Cc1cccc(CN2CCC3(CCN(Cc4ccccn4)C3)C2=O)c1 (stereo not given),0.956%
16,Cc1cc(N(C)Cc2cc(C)on2)n2nc(C)c(C)c2n1,1.81%
17,Cc1noc(C)c1C(=O)NCC(O)c1ccc(F)cc1F (stereo not given),-2.01%
18,N#Cc1cccc(S(=O)(=O)NC(=O)COC2CCCC2)c1,1.85%
19,CCc1nc(CN2CCCC(NCc3cnn(C(C)(C)C)c3)C2)no1 (stereo not given),-3.23%
20,CC(C)c1nn(C)c(Cl)c1CNCC(O)c1cccc(F)c1 (stereo not given),-0.173%

row,SMILES,Percent Effect
1,O=C(CCCc1cn[nH]c1)N1C[C@@H](CN2CCOCC2)[C@@H](CO)C1,4.17%
2,CCCc1cc(C(=O)N2CCCC(n3ccnc3C)C2)[nH]n1 (stereo not given),-3%
3,Cc1ccc(C(=O)N2CCCC2c2nnc3n2CCCCC3)o1 (stereo not given),-0.223%
4,Cc1ccc([C@@H]2CN(S(=O)(=O)N(C)C)C[C@H]2N(C)C)cc1,2.81%
5,CC(c1cccnc1)N(C)Cc1csc(-c2ccccn2)n1 (stereo not given),-4.49%
6,COCCC1(CO)CCCN(Cc2ccc(F)c(C)c2)C1 (stereo not given),6.95%
7,O=C(NCCOc1ccc2c(c1)OCO2)N1CCC1,0.81%
8,CN(C)c1cc(CNC(=O)c2ccc(F)cc2F)ccn1,-4.92%
9,CCCNC(=O)c1ccc(NC(=O)c2cccc(OCC)c2)cc1,2.98%
10,Cc1noc2ncc(C(=O)N3CCCC3c3ccncc3)cc12 (stereo not given),-7.22%
11,N#Cc1ccccc1OCCN1CCC(N2CCNC2=O)CC1,-0.816%
12,Cn1cc(-c2nc(CNCCn3cccn3)cs2)cn1,-0.0111%
13,Cc1nc(N2CCCC2)nc2c1CCN(C(=O)C1CCCC1)CC2,0.726%
14,O=C(C[C@@H]1COC[C@H]2CN(Cc3ccncc3)C[C@@H]12)N1CCOCC1,-4.65%
15,CNC(=O)[C@H]1C[C@@H]2CN(C(=O)c3cscn3)C[C@@H]2N1S(C)(=O)=O,2.65%
16,CN(C)C(=O)N1C[C@H]2CN(Cc3cccc(F)c3)C(=O)[C@H]2C1,-2.95%
17,CC(C#N)CSc1ccccc1NCC(=O)NCc1ccccc1 (stereo not given),-8.08%
18,O=C(NCCNc1ncccn1)N1CCN(Cc2cccnc2)CC1,6.28%
19,CC(C)n1ccnc1CN1CCCN(C(=O)COC2CCCC2)CC1,-1.67%
20,COc1cccc(C)c1C(=O)N1C[C@@H](CN(C)C)[C@@H](CO)C1,0.951%

# Reference: ChEMBL document CHEMBL3988442, “University of Dundee, Small-Polar-MMV Screening Library” (2021)
